Rows were chosen to be rich in hits. Some 7.5% of all compounds tested hit in one or more screens of this group.
SMN2 splice enh: SMN2 splice variant enhancement; Potency, µM (doses to about 46.1 µM), inactives show at the top dose activity change, positive = activation, usual class: activators; 2.8% of 210,000 active; HEK293 SMN2-luciferase splicing reporter, luminescence, 30-36 h; note: % of control where 0% means no effect; nearly all actives have a fitted effect of over 55% in size
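HEK293 cells carry an SMN2 minigene-luciferase reporter in which exon 7 inclusion puts luciferase in frame. Cells were seeded at 2000 cells/well, attached for 10-12 hours, then exposed to compounds for 30-36 hours at 37C before ONE-Glo luminescence.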
Rab9 promoter act: activators of Rab9 promoter | AID 485297 | 2.8% of 320,000 active | Huh7 Rab9 promoter-luciferase reporter, luminescence, 24 h | Potency, µM (top dose mostly 9.22 µM), for the others: at the highest dose activation, negative = inhibition, most hits filed as activators; note: % of control where 0% means no effect; nearly all actives have a fitted effect of over 60% in size
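Huh7 reporter line, Rab9 promoter upstream of luciferase. Compound exposure 24 h at 37 °C in reduced-serum medium with 10% FBS. Read-out: luminescence.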
ELG1 genotoxic: inducers of genotoxicity in HEK293T ELG1-luciferase cells; HEK293T ELG1-luciferase reporter, luminescence, 16 h; Potency, µM (doses to about 46 µM), for the others: at the highest dose activity change, positive = activation, most hits filed as activators; 1.3% of 330,000 active; note: % of control where 0% means no effect; nearly all actives have a fitted effect of over 60% in size
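Luminescence read-out: rising ELG1-luciferase signal, reflecting elevated ELG1 protein under genetic stress, flags genotoxic compounds. Cells were treated for 16 hr at 37 °C before ONE-Glo detection.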
Luc counter: blocks Kinase-Glo luciferase, a counter-screen artifact | 0.28% of 200,000 active | Kinase-Glo luciferase, ATP luminescence, 8 min | Q27757 | Potency, µM (series often up to 38.3 µM), inactives show top-dose activity change, negative = inhibition, usual class: inhibitors; note: % is set by controls: 0 for no effect and ±100 for the full control effect; nearly all actives have a fitted effect of over 60% in size
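Substrate mix (final 50 mM imidazole pH 7.2, 50 mM KCl, 7 mM MgCl2, 10 uM ATP, 0.01% Tween 20, 0.05% BSA) plus pin-tool compound, then Kinase-Glo detection mix; 8 min ambient, luminescence read.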
FLuc counter: inhibits or activates purified firefly luciferase, miR-21 counter-screen; P08659; purified FLuc, Km substrates, luminescence inhibition; Potency, µM (top dose mostly 57.5 µM), inactives show at the highest dose activity change, negative = inhibition, most hits filed as inhibitors; 6.9% of 360,000 active;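 note: plate controls were vehicle for no effect and reference inhibitor for full effect; nearly all actives have a fitted effect of over 55% in size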
Target sequence (P08659 whole entry, looked up): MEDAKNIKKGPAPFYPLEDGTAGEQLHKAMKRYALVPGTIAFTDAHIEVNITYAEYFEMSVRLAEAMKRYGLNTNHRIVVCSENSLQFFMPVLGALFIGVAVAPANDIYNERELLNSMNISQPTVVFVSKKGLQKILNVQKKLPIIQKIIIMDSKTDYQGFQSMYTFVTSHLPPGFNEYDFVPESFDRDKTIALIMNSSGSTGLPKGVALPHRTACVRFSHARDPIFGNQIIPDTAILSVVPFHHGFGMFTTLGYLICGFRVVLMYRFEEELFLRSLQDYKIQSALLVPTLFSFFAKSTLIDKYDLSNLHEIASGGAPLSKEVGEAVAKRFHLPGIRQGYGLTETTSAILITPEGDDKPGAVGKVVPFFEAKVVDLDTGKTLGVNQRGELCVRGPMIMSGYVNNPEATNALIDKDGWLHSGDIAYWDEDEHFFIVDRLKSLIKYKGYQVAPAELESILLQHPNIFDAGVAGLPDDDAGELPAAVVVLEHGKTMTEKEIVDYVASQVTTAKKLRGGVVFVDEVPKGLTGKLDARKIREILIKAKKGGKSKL
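Biochemical qHTS of compounds, final roughly 60 µM downward over six points, against 10 nM purified firefly luciferase using Km concentrations of substrates (10 uM D-luciferin, 10 uM ATP) in Tris acetate pH 7.5 buffer; luminescence output.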
NPC1 prom act: NPC1 promoter activation | 2.4% of 320,000 active | Huh7 NPC1 promoter luciferase reporter, 24 h | Potency, µM (titrated, usually from 9.22 µM), without a hit: at the top dose activation, usual class: activators; note: % of control where 0% means no effect; nearly all actives have a fitted effect of over 60% in size
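In 1536-well qHTS, Huh7 cells harboring an NPC1 promoter–luciferase construct received compound for 24 h; activation was quantified by luminescence following luciferase reagent addition.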
* = called active by the depositor; ? = inconclusive; / = no result given; ! = repeats disagree; [ ] = remark or other dose. Calls come from the whole dose curve; as a rule, active = well fitted curve in the direction sought with a large enough effect; inconclusive = small, poorly fitted or top-dose-only effect, or another doubt; inactive = no such curve, though single readings can be large; an effect the other way counts as inactive or inconclusive. Potency is the fitted concentration of half-maximal effect.

SMILES	SMN2 splice enh	Rab9 promoter act	ELG1 genotoxic	Luc counter	FLuc counter	NPC1 prom act
COc1ccccc1NC(=O)c1oc2ccccc2c1NC(=O)c1ccco1	-25%	0%	7%	-3%	-1%	-2%
C#CCOc1ccc(/C=C2/C(=O)NN(c3ccc(F)cc3)C2=O)cc1OC	/	-4%	4%	/	1.9µM*	-4%
COCCNC(=O)C(c1ccc(C)o1)N(C(=O)Cn1nnc2ccccc21)c1ccccc1 (configuration not stated)	0%	2%	0%	-3%	-12%	-2%
O=C(CSc1ncn[nH]1)N(C1CCCCC1)C1CCCCC1	-6%	-9%	-12%	1%	-4%	-4%
COc1cc(C)ccc1OCC(=O)NC1CCCCCC1	/	?	?	/	17µM*	?
Cc1ccc2nc(-c3cccs3)c(Nc3ccc4c(c3)OCCO4)n2c1	0%	/	/	/	?	/
CCc1ccc(Sc2cc(C(=O)O)c3ccccc3n2)cc1	/	/	/	/	15µM*	/
CCOC(=O)c1cc(=O)n2nc(-c3ccc(C)cc3)nc2s1	1%	2%	0%	-13%	3µM*	0%
COCCN(C(=O)CSc1nnc(C)n1-c1ccc(C)cc1)c1c(N)n(Cc2ccccc2)c(=O)[nH]c1=O	/	0%	2%	/	3%	1%
COc1cc(OC)cc(-c2sc3ccc(OC)cc3c2C#CC2(N)CCCCC2)c1	/	/	-4%	/	/	/
Cc1cccc(C(=O)OCC(=O)NC2CC2)c1O	/	/	2%	/	/	/
O=c1oc2ccccc2cc1-c1cn2cc(Cc3cc(Cl)ccc3Cl)sc2n1	-2%	/	/	/	0%	/
Cc1ccc(C)c(C(=O)COC(=O)c2cccc(N3C(=O)c4c(C)nc5ccccc5c4C3=O)c2)c1	-10%	?	14%	-4%	1.5µM*	?
Cc1ccc(N/C=C/C(=O)c2cccs2)cc1C	2.2µM*	3.5µM*	?	-18%	0.19µM*	24%
CC(C)/C=C1\CCc2c([nH]c3ccccc23)C1=O	/	?	-14%	0%	?	12%
CN1CCN(CC(=O)Nc2cccc(S(=O)(=O)N(C)c3ccccc3)c2)CC1	/	-4%	0%	/	1%	-1%
O=C(NC(=S)Nc1ccc(Cl)cc1)c1ccccc1	/	?	22%	/	11µM*	?
CCCCOC(=O)Nc1ccc(C(N)=O)cc1	?	?	23µM*	-4%	15µM*	?
COc1ccccc1NC(=O)Nc1nnc(-c2ccco2)s1	1%	3%	4%	-3%	-1%	-3%
Cc1ccc(Nc2c([N+](=O)[O-])ccc3nonc23)cc1C	/	4%	5%	/	0%	-5%
CC(C)c1ccc(C(=O)NNC(=O)C2C3CCC(C3)C2C(=O)O)cc1 (configuration not stated)	/	1.3µM*	4.6µM*	/	7.6µM*	0.5µM*
CCS(=O)(=O)NCc1cn2c(C)csc2n1	2%	-4%	3%	-5%	-1%	5%
Cc1ccccc1N/C=C/C(=C(C#N)C#N)N(C)C	-9%	-3%	-1%	-2%	-1%	0%
CC(=O)Nc1ccc(NC(=O)CSc2ccc(-c3ccc(-n4ccnc4)cc3)nn2)cc1	/	-4%	-1%	/	?	3%
CCS(=O)(=O)N1CCC(c2nc(-c3ccc(C)cc3)no2)CC1	-26%	?	10%	2%	15µM*	?
SMILES	SMN2 splice enh	Rab9 promoter act	ELG1 genotoxic	Luc counter	FLuc counter	NPC1 prom act
Cc1cc(C(=O)N/N=C/c2cccc([N+](=O)[O-])c2O)n[nH]1	-13%	-6%	-3%	2%	15µM*	2%
O=C(N/N=C/c1cccnc1)c1cc(-c2ccccc2OCc2ccccc2)n[nH]1	/	-5%	-9%	/	-17%	0%
O=C(COC(=O)c1ccccc1-n1cnnn1)c1ccc(F)c(F)c1	/	13%	?	/	?	14%
COc1ccc2c(c1)CCc1c(C(=O)NC3CCCCC3)noc1-2	7.1µM*	1.1µM*	?	-12%	1.3µM*	1.4µM*
CCn1c(SCC(=O)Nc2ccccc2OC)nc2ccccc2c1=O	-16%	-5%	-24%	-2%	0%	1%
Cc1ccc(-n2ncc3c(NCCCOC(C)C)ncnc32)c(C)c1	-1%	1%	-6%	1%	-1%	0%
CCCc1cc(C(=O)N/N=C/c2cccn2C)cs1	/	?	18µM*	/	17µM*	?
COc1cc(/C=N/NC(=O)c2ccc(CSc3nc4ccccc4[nH]3)cc2)cc(OC)c1OC	?	1%	-18%	-1%	?	1%
Cn1cccc1/C=N/NC(=O)Cc1cccs1	/	14%	3%	/	-17%	9%
CCN(CC)C(=O)Oc1ccc2c(=O)c(-c3ccccc3)coc2c1	?	3.5µM*	?	-13%	6µM*	1.6µM*
COC(=O)c1ccc2[nH]c(CO)c(-c3ccccc3)c2c1	/	-6%	9%	/	-10%	3%
CC(=O)Oc1ccc2occ(-c3ccccc3)c2c1	/	-2%	-4%	/	19µM*	?
COCCNC(=S)Nc1ccc(N2CCOCC2)c(S(=O)(=O)Nc2ccccc2OC)c1	/	0%	11%	/	-20%	12%
[O-]/[N+](=C\C=C\c1ccccc1)c1ccccc1	/	1.8µM*	?	/	4.8µM*	2.5µM*
CCc1cc(C(=O)Nc2ccc(C)cc2Br)cs1	16µM*	?	?	-1%	5.4µM*	21%
CC1(c2ccc3ccccc3c2)NC(=O)N(CC(=O)N2CCCC(C(F)(F)F)C2)C1=O (configuration not stated)	/	0%	-4%	/	2%	-5%
N/C(=N\OC(=O)C(c1ccccc1)c1ccccc1)c1ccccn1	-4%	-2%	6%	5%	5%	-2%
CCCCOc1ccc(-c2nnc(-c3cc[n+](C)cc3)o2)cc1	/	-3%	-2%	-1%	-1%	2%
COc1ccc(NC(=O)c2nnn(CC(=O)Nc3ccc4c(c3)OCO4)c2N)c(OC)c1	/	18%	1%[9.26 µM]	/	1.9µM*	19%
Cc1ccc(C(=O)Nc2ccc(NC(=O)c3ccco3)c(C)c2)cc1	/	30%	?	/	5.4µM*	21%
C=CCNc1oc(/C=C/c2ccccc2)nc1C#N	11µM*	2.2µM*	?	-1%	4.8µM*	2.5µM*
CCCc1cc(=O)[nH]c(SCC(=O)Nc2ccc(C)cc2)n1	8%	-1%	2%	-1%	-9%	-1%
Oc1ccc2c(c1)oc1cc(O)ccc12	?	0%	11%	2%	19µM*	-2%
COc1ccc(C(=O)O/N=C(\N)c2ccccc2)c(OC)c1	3.2µM*	?	?	?	1.7µM*	3.2µM*

Bioassay records (PubChem BioAssay)
